Test [1] is described as follows: NCI Yeast Anticancer Drug Screen. Data for the rad50 strain (AID 155).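 Further: 0% = growth of vehicle-only cultures of the same strain.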 As to conditions: S. cerevisiae rad50 strain growth inhibition; at 50.0 µM; hits give high values. The procedure, abridged:
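Cells are treated with compound, grown, and their growth is then scored against vehicle-only cultures of the same repair-deficient yeast strain.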

A short description of test [2]: NCI Yeast Anticancer Drug Screen. Data for the mec2-1 strain (AID 157). As to conditions: S. cerevisiae mec2-1 strain, at 50.0 µM, hits give high values. The procedure, abridged:
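Mutant yeast (mec2-1) grown with compound; growth inhibition relative to vehicle control reported.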

Test [3] can be described thus: NCI Yeast Anticancer Drug Screen. Data for the sgs1 mgt1 strain (AID 161).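 Further: 0% = growth of cultures given vehicle only.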 As to conditions: S. cerevisiae sgs1 mgt1 strain, at 50.0 µM, hits give high values. The method, boiled down:
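Compounds are added to genetically altered yeast, and growth is compared with cultures given vehicle alone to give percent inhibition.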

Test [4] can be described thus: NCI Yeast Anticancer Drug Screen. Data for the cln2 rad14 strain (AID 165).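 Further: 0% = growth equal to vehicle treated cultures.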 As to conditions: S. cerevisiae cln2 rad14 strain, at 50.0 µM, hits give high values. The method, boiled down:
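Readout is yeast growth inhibition versus vehicle-treated controls, using a strain with cln2 and rad14 alterations exposed to compound.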

The nature of test [5]: NCI Yeast Anticancer Drug Screen. Data for the bub3 strain (AID 167). The following applies: S. cerevisiae bub3 mutant strain, at 50.0 µM, hits give high values. The method, boiled down:
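Part of a panel of yeast mutants defective in DNA damage repair or cell cycle regulation. Each strain is grown with compound, and inhibition is calculated relative to solvent-treated cultures.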

Test [6] can be described thus: NCI Yeast Anticancer Drug Screen. Data for the mlh1 rad18 strain (AID 175). As to conditions: S. cerevisiae mlh1 rad18 strain growth inhibition; at 50.0 µM; hits give high values. The procedure, abridged: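 Genetically defined yeast (DNA repair-deficient) exposed to compounds; growth inhibition determined relative to vehicle.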

This is part of a sample that, as a whole, favours compounds with a hit. Of some 79,000 tested, about 15% had one in any assay. Values without a mark were called inactive. Active and inactive are the calls of the source. No stated cut-off is given here; in the data, active means growth inhibition above about 70%; inactive means the rest.

On to `CCCC/C(C)=N/NC(N)=S`, for which the growth inhibition is 2.3% in test [1]; -4.3% in test [2]; -4.3% in test [3]; -2.65% in test [4]; -15.9% in test [5]; 1.9% in test [6].
Consider `CC(=O)Oc1cccc(OC(C)=O)c1`, for which the growth inhibition in test [1] was 41.8%; in test [2] it was 38.9%; in test [3], 25.2%; in test [4], 12.1%; in test [5] it was 6.8%; in test [6], 34.9%.
Consider `CC(=O)NNc1nc(C)c(C(/C=C/c2ccc(Cl)cc2)=N/NC(=S)NN)s1`, for which the growth inhibition in test [1] is 34.1%; in test [2], 20.4%; in test [3] it was 45%; in test [4] it was 15.8%; in test [5] it was 11.8%; in test [6], 9.75%.
Regarding `CN1CCOc2c1cnn(CCO)c2=O`, the growth inhibition was -52.2% in test [1]; -15.4% in test [2]; -22.4% in test [3]; -10.4% in test [4]; -4.2% in test [5]; -7.6% in test [6].
For `N/N=C1/C=Cc2cccc3cccc1c23`, the growth inhibition in test [1] was 19.3%; in test [2], -37.2%; in test [3], 15.3%; in test [4], 30.2%; in test [5], 16.2%; in test [6], 38.4%.
As for `CN(C)/C=C/c1nnnn1-c1ccc(I)cc1`, the growth inhibition in test [1] is 4.5%; in test [2], 12.9%; in test [3] it was 24.8%; in test [4], 7.45%; in test [5], 28.8%; in test [6], 34.6%.
Turning to `C(#[C][Sn]([c]1ccccc1)([c]1ccccc1)[c]1ccccc1)c1ccccc1`, the growth inhibition in test [1] was 98.3% (active); in test [2], 95.5% (active); in test [3], 97.8% (active); in test [4] it was 98.5% (active); in test [5] it was 98.8% (active); in test [6], 98.6% (active).
As to `CCCCn1c2nc(=O)n(C)c(=O)c-2cc2ccccc21`, the growth inhibition in test [1] was 29%; in test [2], 16.7%; in test [3], 22.6%; in test [4], -25.4%; in test [5], 17.8%; in test [6], 34.7%.
Consider `Cc1nc(-c2ccccc2)ncc1C(O)CN(C)C` (centres undefined), for which the growth inhibition was -4.7% in test [1]; -6.45% in test [2]; 5.35% in test [3]; 2.35% in test [4]; -30.4% in test [5]; -6.6% in test [6].
Turning to `COC1C(/C=C/C(C)=O)OC2OC(C)(C)OC21` (centres undefined), the growth inhibition in test [1] was 1.7%; in test [2], 1.35%; in test [3], 3.85%; in test [4], -9.45%; in test [5], 2.3%; in test [6] it was -1.55%.
Turning to `OC1(c2ccccc2)CCCN(Cc2ccccc2)C1` (centres undefined), the growth inhibition in test [1] is 3.75%; in test [2], 7%; in test [3] it was 6.6%; in test [4], -17.4%; in test [5] it was 14.6%; in test [6] it was 15.8%.
Consider `COc1cccc(CN2CCCN(Cc3cccc(OC)c3O)C2c2ccccc2)c1O`, for which the growth inhibition is 22.1% in test [1]; 3.2% in test [2]; 1.8% in test [3]; -6.45% in test [4]; 0.9% in test [5]; 12.4% in test [6].
Take `CCCC(=O)C1=CC(C(C)C)CCC1C` (centres undefined): the growth inhibition in test [1] is 12.6%; in test [2] it was -4.4%; in test [3] it was -4.05%; in test [4], -12.2%; in test [5], 1.15%; in test [6], 1%.
Turning to `COC1=C(N(C)C)C(=O)c2ccccc2C1=O`, the growth inhibition in test [1] is 21.4%; in test [2], 0.55%; in test [3], 11.4%; in test [4], 7.3%; in test [5], -15.3%; in test [6], 4.55%.
As for `COc1ccc(CCN=C(N)CCl)cc1`, the growth inhibition in test [1] was 11.8%; in test [2], 10.8%; in test [3], 7.4%; in test [4] it was 6.65%; in test [5] it was 18.9%; in test [6], -2%.
For `O=C1c2ccccc2C(=O)N1Nc1ccccc1`, the growth inhibition in test [1] was 6.6%; in test [2], 3.2%; in test [3], 7.45%; in test [4], -8.1%; in test [5], 3.1%; in test [6], 16.5%.
For `C=CCn1c(SCc2ccccc2)nccc1=O`, the growth inhibition is 25.1% in test [1]; -10.8% in test [2]; 16.9% in test [3]; -33% in test [4]; 7.15% in test [5]; 8.9% in test [6].
In the case of `NC(=O)C(N)CC(=O)O` (centres undefined), the growth inhibition in test [1] is 6.15%; in test [2] it was -5.9%; in test [3] it was -3.1%; in test [4], -16.1%; in test [5] it was 6.5%; in test [6], 11.1%.
Regarding `Nc1nc(Cl)cc(Nc2cc(Cl)cc(Cl)c2)n1`, the growth inhibition is 83.2% (active) in test [1]; 53.6% in test [2]; 79.7% (active) in test [3]; 63.7% in test [4]; 59.6% in test [5]; 82.3% (active) in test [6].
